What was measured:
Assay in all cases: PBM; 200 nM protein, PBS
Details in all cases: dsDNA, one strand shown
VENTX = molecular target: T1, VENTX (Homo sapiens, UniProt O95231 78-163, R121Q)
T1 sequence: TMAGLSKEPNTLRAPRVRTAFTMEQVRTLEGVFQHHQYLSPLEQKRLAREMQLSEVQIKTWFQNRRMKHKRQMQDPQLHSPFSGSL

HOXA4 [1] = molecular target: HOXA4 (Homo sapiens, UniProt Q00056 201-287, W262R)
HOXA7 [2] = molecular target: HOXA7 (Homo sapiens, UniProt P31268 116-202)
ALX4 [3] = molecular target: ALX4 (Homo sapiens, UniProt Q9H161 200-286)
PRRX1 [4] = molecular target: PRRX1 (Homo sapiens, UniProt P54821 80-166, F113S)
HOXB6 [5] = molecular target: HOXB6 (Homo sapiens, UniProt P17509 132-218, K202E)
ALX4 [6] = molecular target: ALX4 (Homo sapiens, UniProt Q9H161 200-286, Q225E)
HOXA2 = HOXA2 (Homo sapiens, UniProt O43364 129-215, R185T)
HOXA4 [7] = molecular target: HOXA4 (Homo sapiens, UniProt Q00056 201-287, R217L)
HOXA4 [8] = molecular target: HOXA4 (Homo sapiens, UniProt Q00056 201-287)
VAX1 [9] = molecular target: VAX1 (Homo sapiens, UniProt Q5SQQ9 86-172)
VAX1 [10] = molecular target: VAX1 (Homo sapiens, UniProt Q5SQQ9 86-172, T142I)
HOXA7 [11] = molecular target: HOXA7 (Homo sapiens, UniProt P31268 116-202, W177C)
HOXA4 [12] = molecular target: HOXA4 (Homo sapiens, UniProt Q00056 201-287, W262F)
PRRX1 [13] = molecular target: PRRX1 (Homo sapiens, UniProt P54821 80-166)
VAX1 [14] = molecular target: VAX1 (Homo sapiens, UniProt Q5SQQ9 86-172, K157R)
HOXB6 [15] = molecular target: HOXB6 (Homo sapiens, UniProt P17509 132-218)
MSX2 [16] = molecular target: MSX2 (Homo sapiens, UniProt P35548 130-214, R199I)
MSX2 [17] = molecular target: MSX2 (Homo sapiens, UniProt P35548 130-214)
MSX2 [18] = molecular target: MSX2 (Homo sapiens, UniProt P35548 130-214, F161Y)
Sequence of MSX2 (Homo sapiens, UniProt P35548 130-214, F161Y) (P35548 130-214 F161Y): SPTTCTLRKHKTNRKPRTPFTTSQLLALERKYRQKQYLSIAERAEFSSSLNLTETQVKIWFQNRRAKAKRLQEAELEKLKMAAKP

Sequence of HOXA2 (O43364 129-215 R185T): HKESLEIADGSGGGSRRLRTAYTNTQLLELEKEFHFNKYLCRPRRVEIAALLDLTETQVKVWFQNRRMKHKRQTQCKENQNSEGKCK
Sequence of HOXA4 (Homo sapiens, UniProt Q00056 201-287, W262F) (Q00056 201-287 W262F): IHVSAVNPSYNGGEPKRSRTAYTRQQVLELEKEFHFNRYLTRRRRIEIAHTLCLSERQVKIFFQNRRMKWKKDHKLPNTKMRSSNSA
Sequence of HOXA7 (Homo sapiens, UniProt P31268 116-202, W177C) (P31268 116-202 W177C): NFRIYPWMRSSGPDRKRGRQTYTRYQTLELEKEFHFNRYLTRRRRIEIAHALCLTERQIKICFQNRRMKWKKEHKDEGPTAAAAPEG
Sequence of VAX1 (Homo sapiens, UniProt Q5SQQ9 86-172, K157R) (Q5SQQ9 86-172 K157R): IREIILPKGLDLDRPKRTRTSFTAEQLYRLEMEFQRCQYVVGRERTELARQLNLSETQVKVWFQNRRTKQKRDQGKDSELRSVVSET
Sequence of HOXB6 (Homo sapiens, UniProt P17509 132-218) (P17509 132-218): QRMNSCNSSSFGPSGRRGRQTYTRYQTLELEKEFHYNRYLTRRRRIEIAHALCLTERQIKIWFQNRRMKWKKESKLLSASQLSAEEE
Sequence of VAX1 (Homo sapiens, UniProt Q5SQQ9 86-172) (Q5SQQ9 86-172): as the sequence (Q5SQQ9 86-172 K157R) above, with R72K counted along it
Sequence of VAX1 (Homo sapiens, UniProt Q5SQQ9 86-172, T142I) (Q5SQQ9 86-172 T142I): as the sequence (Q5SQQ9 86-172 K157R) above, with T57I, R72K counted along it
Sequence of HOXA7 (Homo sapiens, UniProt P31268 116-202) (P31268 116-202): as the sequence (P31268 116-202 W177C) above, with C62W counted along it
Sequence of HOXB6 (Homo sapiens, UniProt P17509 132-218, K202E) (P17509 132-218 K202E): as the sequence (P17509 132-218) above, with K71E counted along it
Sequence of MSX2 (Homo sapiens, UniProt P35548 130-214) (P35548 130-214): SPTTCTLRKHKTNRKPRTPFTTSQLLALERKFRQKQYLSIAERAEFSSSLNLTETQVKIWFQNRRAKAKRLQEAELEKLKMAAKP
Sequence of PRRX1 (Homo sapiens, UniProt P54821 80-166) (P54821 80-166): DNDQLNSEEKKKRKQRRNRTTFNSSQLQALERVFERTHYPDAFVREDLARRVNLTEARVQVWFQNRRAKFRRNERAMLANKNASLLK
Sequence of ALX4 (Homo sapiens, UniProt Q9H161 200-286, Q225E) (Q9H161 200-286 Q225E): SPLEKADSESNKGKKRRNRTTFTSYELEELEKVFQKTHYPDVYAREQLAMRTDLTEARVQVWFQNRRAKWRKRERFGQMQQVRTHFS
Sequence of MSX2 (Homo sapiens, UniProt P35548 130-214, R199I) (P35548 130-214 R199I): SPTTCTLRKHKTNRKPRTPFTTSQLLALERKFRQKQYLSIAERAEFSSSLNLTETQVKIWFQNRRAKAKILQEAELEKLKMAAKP
Sequence of HOXA4 (Homo sapiens, UniProt Q00056 201-287, W262R) (Q00056 201-287 W262R): as the sequence (Q00056 201-287 W262F) above, with F62R counted along it
Sequence of HOXA4 (Homo sapiens, UniProt Q00056 201-287, R217L) (Q00056 201-287 R217L): as the sequence (Q00056 201-287 W262F) above, with R17L, F62W counted along it
Sequence of HOXA4 (Homo sapiens, UniProt Q00056 201-287) (Q00056 201-287): as the sequence (Q00056 201-287 W262F) above, with F62W counted along it
Sequence of ALX4 (Homo sapiens, UniProt Q9H161 200-286) (Q9H161 200-286): as the sequence (Q9H161 200-286 Q225E) above, with E26Q counted along it
Sequence of PRRX1 (Homo sapiens, UniProt P54821 80-166, F113S) (P54821 80-166 F113S): as the sequence (P54821 80-166) above, with F34S counted along it

Sequence	binding signal (VENTX)	binding signal (HOXA4 [1])	binding signal (HOXA7 [2])	binding signal (ALX4 [3])	binding signal (PRRX1 [4])	binding signal (HOXB6 [5])	binding signal (ALX4 [6])	binding signal (HOXA2)	binding signal (HOXA4 [7])	binding signal (HOXA4 [8])	binding signal (VAX1 [9])	binding signal (VAX1 [10])	binding signal (HOXA7 [11])	binding signal (HOXA4 [12])	binding signal (PRRX1 [13])	binding signal (VAX1 [14])	binding signal (HOXB6 [15])	binding signal (MSX2 [16])	binding signal (MSX2 [17])	binding signal (MSX2 [18])
ATTAATGA	12.2 upbm affinity estimate (log intensity, higher = more binding, comparable within an allelic series)	10.8 upbm affinity estimate (log intensity, higher = more binding, comparable within an allelic series)	12 upbm affinity estimate (log intensity, higher = more binding, comparable within an allelic series)	13.8 upbm affinity estimate (log intensity, higher = more binding, comparable within an allelic series)	11.2 upbm affinity estimate (log intensity, higher = more binding, comparable within an allelic series)	10.3 upbm affinity estimate (log intensity, higher = more binding, comparable within an allelic series)	12.8 upbm affinity estimate (log intensity, higher = more binding, comparable within an allelic series)	13.3 upbm affinity estimate (log intensity, higher = more binding, comparable within an allelic series)	12.9 upbm affinity estimate (log intensity, higher = more binding, comparable within an allelic series)	14.2 upbm affinity estimate (log intensity, higher = more binding, comparable within an allelic series)	13.4 upbm affinity estimate (log intensity, higher = more binding, comparable within an allelic series)	13.4 upbm affinity estimate (log intensity, higher = more binding, comparable within an allelic series)	8.94 upbm affinity estimate (log intensity, higher = more binding, comparable within an allelic series)	12.2 upbm affinity estimate (log intensity, higher = more binding, comparable within an allelic series)	13.3 upbm affinity estimate (log intensity, higher = more binding, comparable within an allelic series)	13.3 upbm affinity estimate (log intensity, higher = more binding, comparable within an allelic series)	12.3 upbm affinity estimate (log intensity, higher = more binding, comparable within an allelic series)			
AATTAATG	12 upbm affinity estimate (log intensity, higher = more binding, comparable within an allelic series)	10.6 upbm affinity estimate (log intensity, higher = more binding, comparable within an allelic series)	11.9 upbm affinity estimate (log intensity, higher = more binding, comparable within an allelic series)	14 upbm affinity estimate (log intensity, higher = more binding, comparable within an allelic series)	11.3 upbm affinity estimate (log intensity, higher = more binding, comparable within an allelic series)	10.1 upbm affinity estimate (log intensity, higher = more binding, comparable within an allelic series)	13.4 upbm affinity estimate (log intensity, higher = more binding, comparable within an allelic series)	13 upbm affinity estimate (log intensity, higher = more binding, comparable within an allelic series)	12.5 upbm affinity estimate (log intensity, higher = more binding, comparable within an allelic series)	14.1 upbm affinity estimate (log intensity, higher = more binding, comparable within an allelic series)	13.1 upbm affinity estimate (log intensity, higher = more binding, comparable within an allelic series)	12.9 upbm affinity estimate (log intensity, higher = more binding, comparable within an allelic series)	8.87 upbm affinity estimate (log intensity, higher = more binding, comparable within an allelic series)	11.9 upbm affinity estimate (log intensity, higher = more binding, comparable within an allelic series)	13.4 upbm affinity estimate (log intensity, higher = more binding, comparable within an allelic series)	12.8 upbm affinity estimate (log intensity, higher = more binding, comparable within an allelic series)	12.2 upbm affinity estimate (log intensity, higher = more binding, comparable within an allelic series)	12.5 upbm affinity estimate (log intensity, higher = more binding, comparable within an allelic series)	13.5 upbm affinity estimate (log intensity, higher = more binding, comparable within an allelic series)	13.2 upbm affinity estimate (log intensity, higher = more binding, comparable within an allelic series)
TAATTAAA	12.1 upbm affinity estimate (log intensity, higher = more binding, comparable within an allelic series)	10.8 upbm affinity estimate (log intensity, higher = more binding, comparable within an allelic series)	11.9 upbm affinity estimate (log intensity, higher = more binding, comparable within an allelic series)	14.4 upbm affinity estimate (log intensity, higher = more binding, comparable within an allelic series)	11.9 upbm affinity estimate (log intensity, higher = more binding, comparable within an allelic series)	10.1 upbm affinity estimate (log intensity, higher = more binding, comparable within an allelic series)	14.1 upbm affinity estimate (log intensity, higher = more binding, comparable within an allelic series)	13.5 upbm affinity estimate (log intensity, higher = more binding, comparable within an allelic series)	12.8 upbm affinity estimate (log intensity, higher = more binding, comparable within an allelic series)	14.1 upbm affinity estimate (log intensity, higher = more binding, comparable within an allelic series)	13.3 upbm affinity estimate (log intensity, higher = more binding, comparable within an allelic series)	13.4 upbm affinity estimate (log intensity, higher = more binding, comparable within an allelic series)	8.8 upbm affinity estimate (log intensity, higher = more binding, comparable within an allelic series)	12.3 upbm affinity estimate (log intensity, higher = more binding, comparable within an allelic series)	13.6 upbm affinity estimate (log intensity, higher = more binding, comparable within an allelic series)	13.4 upbm affinity estimate (log intensity, higher = more binding, comparable within an allelic series)	12.3 upbm affinity estimate (log intensity, higher = more binding, comparable within an allelic series)	12.9 upbm affinity estimate (log intensity, higher = more binding, comparable within an allelic series)	13.9 upbm affinity estimate (log intensity, higher = more binding, comparable within an allelic series)	13.5 upbm affinity estimate (log intensity, higher = more binding, comparable within an allelic series)
ATTAATTG	12.2 upbm affinity estimate (log intensity, higher = more binding, comparable within an allelic series)	10.7 upbm affinity estimate (log intensity, higher = more binding, comparable within an allelic series)	12 upbm affinity estimate (log intensity, higher = more binding, comparable within an allelic series)	14.2 upbm affinity estimate (log intensity, higher = more binding, comparable within an allelic series)	11.4 upbm affinity estimate (log intensity, higher = more binding, comparable within an allelic series)	10.1 upbm affinity estimate (log intensity, higher = more binding, comparable within an allelic series)	13.8 upbm affinity estimate (log intensity, higher = more binding, comparable within an allelic series)	13.3 upbm affinity estimate (log intensity, higher = more binding, comparable within an allelic series)	12.5 upbm affinity estimate (log intensity, higher = more binding, comparable within an allelic series)	14 upbm affinity estimate (log intensity, higher = more binding, comparable within an allelic series)	13.2 upbm affinity estimate (log intensity, higher = more binding, comparable within an allelic series)	12.9 upbm affinity estimate (log intensity, higher = more binding, comparable within an allelic series)	8.87 upbm affinity estimate (log intensity, higher = more binding, comparable within an allelic series)	11.8 upbm affinity estimate (log intensity, higher = more binding, comparable within an allelic series)	13.4 upbm affinity estimate (log intensity, higher = more binding, comparable within an allelic series)	12.9 upbm affinity estimate (log intensity, higher = more binding, comparable within an allelic series)	12.3 upbm affinity estimate (log intensity, higher = more binding, comparable within an allelic series)	13.1 upbm affinity estimate (log intensity, higher = more binding, comparable within an allelic series)	14 upbm affinity estimate (log intensity, higher = more binding, comparable within an allelic series)	13.7 upbm affinity estimate (log intensity, higher = more binding, comparable within an allelic series)
GCAATTAA	12.2 upbm affinity estimate (log intensity, higher = more binding, comparable within an allelic series)	10.6 upbm affinity estimate (log intensity, higher = more binding, comparable within an allelic series)	12.3 upbm affinity estimate (log intensity, higher = more binding, comparable within an allelic series)	13.8 upbm affinity estimate (log intensity, higher = more binding, comparable within an allelic series)	11.1 upbm affinity estimate (log intensity, higher = more binding, comparable within an allelic series)	10.1 upbm affinity estimate (log intensity, higher = more binding, comparable within an allelic series)	13.3 upbm affinity estimate (log intensity, higher = more binding, comparable within an allelic series)	13.2 upbm affinity estimate (log intensity, higher = more binding, comparable within an allelic series)	12.4 upbm affinity estimate (log intensity, higher = more binding, comparable within an allelic series)	13.9 upbm affinity estimate (log intensity, higher = more binding, comparable within an allelic series)	13.2 upbm affinity estimate (log intensity, higher = more binding, comparable within an allelic series)	13.2 upbm affinity estimate (log intensity, higher = more binding, comparable within an allelic series)	8.72 upbm affinity estimate (log intensity, higher = more binding, comparable within an allelic series)	11.8 upbm affinity estimate (log intensity, higher = more binding, comparable within an allelic series)	13.2 upbm affinity estimate (log intensity, higher = more binding, comparable within an allelic series)	12.9 upbm affinity estimate (log intensity, higher = more binding, comparable within an allelic series)	12.7 upbm affinity estimate (log intensity, higher = more binding, comparable within an allelic series)	13.2 upbm affinity estimate (log intensity, higher = more binding, comparable within an allelic series)	14.1 upbm affinity estimate (log intensity, higher = more binding, comparable within an allelic series)	13.7 upbm affinity estimate (log intensity, higher = more binding, comparable within an allelic series)
ATAATTAC	12.1 upbm affinity estimate (log intensity, higher = more binding, comparable within an allelic series)	10.9 upbm affinity estimate (log intensity, higher = more binding, comparable within an allelic series)	12.2 upbm affinity estimate (log intensity, higher = more binding, comparable within an allelic series)	14 upbm affinity estimate (log intensity, higher = more binding, comparable within an allelic series)	11.6 upbm affinity estimate (log intensity, higher = more binding, comparable within an allelic series)	10.2 upbm affinity estimate (log intensity, higher = more binding, comparable within an allelic series)	13.4 upbm affinity estimate (log intensity, higher = more binding, comparable within an allelic series)	13.7 upbm affinity estimate (log intensity, higher = more binding, comparable within an allelic series)	12.8 upbm affinity estimate (log intensity, higher = more binding, comparable within an allelic series)	14.2 upbm affinity estimate (log intensity, higher = more binding, comparable within an allelic series)	13.4 upbm affinity estimate (log intensity, higher = more binding, comparable within an allelic series)	13.4 upbm affinity estimate (log intensity, higher = more binding, comparable within an allelic series)	9.02 upbm affinity estimate (log intensity, higher = more binding, comparable within an allelic series)	12.2 upbm affinity estimate (log intensity, higher = more binding, comparable within an allelic series)	13.5 upbm affinity estimate (log intensity, higher = more binding, comparable within an allelic series)	13.5 upbm affinity estimate (log intensity, higher = more binding, comparable within an allelic series)	12.6 upbm affinity estimate (log intensity, higher = more binding, comparable within an allelic series)	13.1 upbm affinity estimate (log intensity, higher = more binding, comparable within an allelic series)	14 upbm affinity estimate (log intensity, higher = more binding, comparable within an allelic series)	13.7 upbm affinity estimate (log intensity, higher = more binding, comparable within an allelic series)
CTTAATTA	12.5 upbm affinity estimate (log intensity, higher = more binding, comparable within an allelic series)	11 upbm affinity estimate (log intensity, higher = more binding, comparable within an allelic series)	12.1 upbm affinity estimate (log intensity, higher = more binding, comparable within an allelic series)	14.5 upbm affinity estimate (log intensity, higher = more binding, comparable within an allelic series)	12 upbm affinity estimate (log intensity, higher = more binding, comparable within an allelic series)	10.3 upbm affinity estimate (log intensity, higher = more binding, comparable within an allelic series)	14.3 upbm affinity estimate (log intensity, higher = more binding, comparable within an allelic series)	13.8 upbm affinity estimate (log intensity, higher = more binding, comparable within an allelic series)	13.1 upbm affinity estimate (log intensity, higher = more binding, comparable within an allelic series)	14.3 upbm affinity estimate (log intensity, higher = more binding, comparable within an allelic series)	13.8 upbm affinity estimate (log intensity, higher = more binding, comparable within an allelic series)	13.9 upbm affinity estimate (log intensity, higher = more binding, comparable within an allelic series)	8.96 upbm affinity estimate (log intensity, higher = more binding, comparable within an allelic series)	13 upbm affinity estimate (log intensity, higher = more binding, comparable within an allelic series)	13.6 upbm affinity estimate (log intensity, higher = more binding, comparable within an allelic series)	13.8 upbm affinity estimate (log intensity, higher = more binding, comparable within an allelic series)	12.5 upbm affinity estimate (log intensity, higher = more binding, comparable within an allelic series)	13.1 upbm affinity estimate (log intensity, higher = more binding, comparable within an allelic series)	14 upbm affinity estimate (log intensity, higher = more binding, comparable within an allelic series)	13.6 upbm affinity estimate (log intensity, higher = more binding, comparable within an allelic series)

Reference: paper PMC11006913
